A selection: hits, their analogues and other compounds. The true share with any hit is near 0.43%.
GLA inh pH 4.5: alpha-galactosidase A (human) inhibition, pH 4.5 | activity change, negative = inhibition, % at 105 µM | 230,000 tested, under 10 active | purified enzyme, 4-MU-alpha-Gal fluorescence, pH 4.5
Target sequence (P06280 whole entry, looked up): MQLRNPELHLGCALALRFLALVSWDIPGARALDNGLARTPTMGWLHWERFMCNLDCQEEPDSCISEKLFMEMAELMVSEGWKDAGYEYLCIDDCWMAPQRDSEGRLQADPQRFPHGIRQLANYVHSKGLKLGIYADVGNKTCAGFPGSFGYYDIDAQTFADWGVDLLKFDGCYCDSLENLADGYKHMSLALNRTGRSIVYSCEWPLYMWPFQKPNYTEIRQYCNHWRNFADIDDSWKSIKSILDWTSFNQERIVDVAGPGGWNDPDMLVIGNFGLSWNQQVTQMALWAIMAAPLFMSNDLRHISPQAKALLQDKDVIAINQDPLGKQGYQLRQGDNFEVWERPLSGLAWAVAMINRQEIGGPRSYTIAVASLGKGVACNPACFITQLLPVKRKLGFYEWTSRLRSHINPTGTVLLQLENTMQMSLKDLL
GAA inh: inhibitors of human lysosomal alpha-glucosidase. actives 0.005% (n = 200,000). purified human GAA, 4-MU-alpha-glucoside fluorescence. P10253. AID 1466. Potency, µM (top dose mostly 76.9 µM), most hits filed as inhibitors
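Fluorogenic assay: 4 nM human alpha-glucosidase with 400 uM 4-methylumbelliferyl-alpha-D-pyranoside in 50 mM citrate/phosphate, 0.005% Tween-20, pH 5.0, 20 min at room temperature. Compounds tested up to 77 uM; AC50 from Hill fits.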
N370S GC mod: inhibitors or activators of N370S glucocerebrosidase for Gaucher disease; actives 0.092% (n = 330,000); AID 2101; Potency, µM (top dose mostly 59.4 µM), most hits filed as inhibitors; N370S GC spleen homogenate, 4MU-glucoside fluorescence
aGlu spleen mod: inhibitors or activators of human alpha-glucosidase in spleen homogenate; actives 0.006% (n = 240,000); human spleen homogenate, 4-MU-alpha-glucoside fluorescence; P10253; AID 2112; Potency, µM (doses to about 79.9 µM), hits mostly inhibitors
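AC50 values come from Hill-equation fits of concentration-response data, normalized to no-enzyme and full-activity controls. Enzyme source: 1 ug human spleen homogenate; 1 mM fluorogenic 4-MU glucoside, pH 5.0 citrate buffer, 37 C, 40 min.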
GAA glycogen: inhibitors or activators of human alpha-glucosidase glycogen cleavage; P10253; recombinant GAA, glycogen substrate, Amplex Red glucose oxidase fluorescence; Potency, µM (top dose mostly 76.4 µM), hits mostly inhibitors; actives 0.38% (n = 300,000); AID 2100;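 note: the screen sought inhibitors and activators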
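Recombinant human enzyme (4 nM); glycogen substrate; 37 C, 40 min, pH 5.0. Readout: coupled glucose oxidase/Amplex Red fluorescence.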
GLA spleen mod: inhibitors or activators of human alpha-galactosidase in spleen homogenate. P06280. human spleen homogenate, 4MU-alpha-Gal fluorescence, 40 min. Potency, µM (top dose mostly 80 µM), most hits filed as inhibitors. actives 0.008% (n = 240,000). AID 2107
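Human spleen homogenate (1 ug) was the enzyme source, with 4-methylumbelliferyl-alpha-D-galactopyranoside (1 mM final) in pH 5.0 citrate buffer with 0.01% Tween-20. Compounds were titrated; after 40 min at 37C, NaOH/glycine stop, 4-MU fluorescence read; AC50 from Hill fits.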
Each line names hits and unclear results; the compound was inactive in the other large screens. Calls come from the whole dose curve; as a rule, active = well fitted curve in the direction sought with a large enough effect; inconclusive = small, poorly fitted or top-dose-only effect, or another doubt; inactive = no such curve, though single readings can be large; an effect the other way counts as inactive or inconclusive.

C=CC1=C2C=C(C3CC3)N(CCCCO)C=C2C(=O)C(C)(OC(=O)c2ccco2)C1=O (centres undefined)	none (no result: GAA inh, GAA glycogen)
CC1(C)CN(c2ccccc2)N(C(=O)c2ccc(C#N)cc2)C1=O	GAA glycogen 20µM
O=[N+]([O-])c1ccc(N/N=C/c2c[nH]c3ccccc23)cc1	GAA glycogen 18µM (no result: N370S GC mod)
COCCn1c(=O)c(CCc2ccccc2)nc2cnc(Nc3cccc(OC)c3)nc21	none (no result: GLA inh pH 4.5, GAA inh, GAA glycogen)
COc1ccc(NC(=S)NNC(=S)Nc2cccc(C(F)(F)F)c2)cc1	GAA glycogen 4.47µM
CCNc1ccc(S(=O)(=O)N(C)C)cc1NCC(=O)Nc1ccc(Br)cc1F	GAA glycogen inconclusive
CCC(=O)N1C2=C(c3ccccc3[C@@H]1CC(=O)Nc1ccc3ccccc3c1)[C@@H]1C(=O)N(c3ccccc3)C(=O)[C@@H]1[C@H](C)C2	none (no result: GAA inh, GAA glycogen)
COc1ccc(N(CC(=O)NCc2ccc(C)cc2)S(=O)(=O)c2c(C)[nH]c(=O)[nH]c2=O)cc1	N370S GC mod 8.91µM (no result: GLA inh pH 4.5, GAA inh, aGlu spleen mod, GLA spleen mod)
COc1ccc(O)c(-c2cc(-c3cccs3)[nH]n2)c1	GAA glycogen 39.8µM
COc1ccccc1NC(=O)C1=C(C)Nc2nc(SC)nn2C1c1ccccc1Cl (centres undefined)	none (no result: GLA inh pH 4.5, GAA inh, N370S GC mod, aGlu spleen mod, GLA spleen mod)
O=C(CSc1n[nH]c(-c2ccccc2)n1)c1ccc(O)c(O)c1	GAA glycogen 10µM
O=C(O)C1NCCN(C(=O)c2ccc3c(ccc4ccccc43)c2)C1C(=O)O (centres undefined)	none (no result: GLA inh pH 4.5, GAA inh, GAA glycogen)
CCOC(=O)c1c(CSc2ccccc2)n(C)c2cc(Br)c(OCC(O)CNC(CO)(CO)CO)cc12 (centres undefined)	N370S GC mod 14µM
C/C(CCN1CCCc2nc(C)c(C)cc21)=N\OC[C@@H](O)[C@@H]1O[C@@H]2OC(C)(C)O[C@@H]2[C@H]1O	none (no result: GLA inh pH 4.5, GAA inh, GAA glycogen)
C=CCc1cccc(C=Nc2cc(Br)ccc2O)c1O	GAA glycogen inconclusive
CC1(C)CC(O)C(C)(C)N1O (centres undefined)	GAA glycogen 16µM
C[C@H]1Cc2c(-c3ccccc3)nc3c(c2CO1)CN(C(=O)Nc1cccc(C#N)c1)CC3	none (no result: GAA inh, GAA glycogen)
COc1ccc(C(C)=O)c2c(O)cccc12	GAA glycogen 40µM
CC1=C2[C@H](/C=C(\C)C(=O)O)CC[C@@H](C)[C@H]2CC1	none (no result: GLA inh pH 4.5, GAA inh, GAA glycogen)
NC(=O)c1ccc(N2CCN(c3ccc(O)cc3)CC2)c([N+](=O)[O-])c1	GAA glycogen 5µM
Cc1ccc(-c2nnc(Nc3ccc(O)cc3)c3ccccc23)cc1S(=O)(=O)N1CCN(C)CC1	GAA glycogen 16µM (no result: GLA inh pH 4.5, GAA inh, N370S GC mod, aGlu spleen mod, GLA spleen mod)
CCOc1ccc(N(CC(=O)NCc2ccc(C)cc2)S(=O)(=O)c2c(C)[nH]c(=O)[nH]c2=O)cc1	N370S GC mod inconclusive (no result: GLA inh pH 4.5, GAA inh, aGlu spleen mod, GLA spleen mod)
CCOc1ccc(NC(=S)NNC(=S)Nc2cccc(C(F)(F)F)c2)cc1	GAA glycogen inconclusive
Cc1ccc(Nc2cc(C)nc(-c3ccccc3O)n2)cc1	N370S GC mod inconclusive
C(=N\Nc1nc2ccccc2[nH]1)/c1c[nH]c2ccccc12	GAA glycogen 22µM
Oc1ccc(-c2nc3ncccn3c2Nc2ccc3c(c2)OCCO3)cc1	GAA glycogen 25µM (no result: N370S GC mod)
COc1cc(CCN2C(=O)N[C@@H](c3ccccc3)C(C(C)=O)=C2C)cc(OC)c1OC	none (no result: GAA inh, GAA glycogen)
O=C(NNc1c2ccccc2nc2ccccc12)c1ccc(O)cc1	GAA glycogen 11µM
COc1ccc(/C=N/Nc2cc(C)nc(N3CCOCC3)n2)c(OC)c1	none (no result: GAA inh)
Cc1ccc(-c2nc3ncccn3c2NC(=O)C2CC2)cc1	none
O=C1C=CC2(OCCCO2)C(Br)=C1	none (no result: GLA inh pH 4.5, GAA inh, GAA glycogen)
O=C1C[C@@H](O)[C@@H](O)[C@@H]2[C@H]3C(=O)N(c4ccc(F)cc4F)C(=O)[C@@H]3CC[C@@H]12	none (no result: GLA inh pH 4.5, GAA inh, GAA glycogen)
Cc1ccc(C(=O)NNc2nc3ccccc3nc2C(F)(F)F)cc1	GAA glycogen 16µM
COc1cc(OC)c(NC2=C(c3ccc(C(F)(F)F)cc3)C(=O)c3ccccc32)cc1Cl	none (no result: GLA inh pH 4.5, GAA inh, N370S GC mod, aGlu spleen mod, GLA spleen mod)
CCCc1cc(=O)oc2cc(OCC(=O)NC(Cc3c[nH]c4ccc(O)cc34)C(=O)O)c(Cl)cc12 (centres undefined)	GAA glycogen 7.94µM (no result: GLA inh pH 4.5, GAA inh, aGlu spleen mod, GLA spleen mod)
CCc1ccc(O)c(N=Cc2cccc(C)c2O)c1	GAA glycogen 16µM

High-throughput results as filed in PubChem.
